The source of these data is PubChem BioAssay.

Activity calls are given as the source filed them. Unless noted, how the calls were made is not given here.

What is called inhibition is the relative decrease from the control value, in per cent.

Test [1] has as its system Hepatitis C virus NS3 helicase. The experiment in a line: HCV NS3 helicase inhibitors, primary screen, biochemical, fluorescence polarization, LOPAC1280 library (AID 687035; in the data active means inhibition above about 37%). To be noted: Purified HCV NS3 helicase, Cy5-dT15 ssDNA binding fluorescence polarization; stronger effect = higher value; concentration not given here. For orientation: In fluorescence polarisation assays a small probe gives low polarisation when free and higher when bound to something large.

Test [2] can be described thus: Cy5 fluorescence quenching or enhancement artefacts, artefact control for HCV NS3 helicase inhibitor project, biochemical, LOPAC1280 (AID 687037). To be noted: Cy5-DNA-NS3h complex fluorescence interference counterscreen. On the technique in general: The purpose of a counterscreen is to sort out artefacts and off-target activity.
The nature of test [3]: sensitizers of A549 cells to miR-34 induction, primary screen, imaging, A549 dox-inducible miR-34, nuclei and caspase counts (AID 1347080;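 active means compounds whose cell count with miR-34 switched on is under 0.7 times the count with it off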). The following applies: A549 miR-34 inducible, Hoechst nuclei count, 48 h.
Test [4] can be described thus: phospholipid biosynthesis inhibitors in animal cells, primary screen, cell-based, LOPAC library, screen 4 (AID 1347384). To be noted: phospholipid biosynthesis inhibition screen, at 10 µM.
Test [5] in a line: viability rescue of complex I mutant cybrids, primary screen, cell-based, galactose medium, ATP luminescence (AID 1645843;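 active means z-score of at least 1.8 in each of two replicates, scored against plate mean and spread of sample wells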;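 further: positive z means more ATP and so rescue of galactose-driven cybrid death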). The following applies: complex I mutant cybrid cells, 72 h, stronger effect = higher value.
Setting [6] is: stronger effect = lower value, cell number ratio, induced over uninduced.
Where [7] appears, read: measured here: relative caspase fold change +Dox/-Dox.
Setting [8] is: measured here: total cells with miR-34 induction, stronger effect = lower value.
Setting [9] is: measured here: total cells without miR-34 induction.

Take `COc1ccc(/C=C2\COc3ccc(C)cc3C2=O)cc1O`: in test [1], the inhibition is 1% (inactive). In test [2], the fluorescence ratio (interference) was 1 (inactive). The fold change in test [3] (setting [6]) is 1.16 (inactive); in test [3] (setting [7]), 2.59. Further, the results for the cell count in test [3] (setting [8]) and in test [3] (setting [9]) were 3090 and 2660, respectively. The result in test [4] was inactive. The z-score in test [5] was -1.36 (inactive).

As to `Brc1c(Br)c(Br)c2[nH]cnc2c1Br`, the inhibition in test [1] is 0% (inactive). Besides, the fluorescence ratio (interference) in test [2] is 1 (inactive). In addition, the fold change in test [3] (setting [6]) was 1.11 (inactive); in test [3] (setting [7]) it was 2.37. Further, the cell count worked out at 3750 in test [3] (setting [8]) and 3380 in test [3] (setting [9]). In test [4], the outcome was inactive. In test [5], the z-score is -1.17 (inactive).

Take `CNCCc1cnc(CCC(c2ccccc2)c2ccccc2)[nH]1`: the inhibition in test [1] was -4% (inactive). In test [2], the fluorescence ratio (interference) was 1 (inactive). In addition, the fold change in test [3] (setting [6]) is 1.13 (inactive); in test [3] (setting [7]) it was 0.656. Moreover, the cell count in test [3] (setting [8]) was found to be 5430; in test [3] (setting [9]), 4810. Moreover, the compound was called inactive in test [4]. The z-score in test [5] is -0.725 (inactive).

With `CC[n+]1c(/C=C/C=C2/N(C)c3ccccc3C2(C)C)sc2ccccc21`, in test [1], the inhibition was 1% (inactive). Further, in test [2], the fluorescence ratio (interference) was 0.9 (inactive). The fold change is 1.18 (inactive) in test [3] (setting [6]) and 0.865 in test [3] (setting [7]). Further, the cell count in test [3] (setting [8]) turned out to be 1270; in test [3] (setting [9]), 1080. The outcome in test [4] was inactive. In addition, the z-score in test [5] was -1.04 (inactive).

As for `c1ccc2c(c1)CC(N1CCN(c3cccc4c3OCCO4)CC1)C2`, the inhibition in test [1] is -2% (inactive). In test [2], the fluorescence ratio (interference) is 1 (inactive). For the same compound, the fold change is 1.01 (inactive) in test [3] (setting [6]) and 1.01 in test [3] (setting [7]). Further, the values for the cell count in test [3] (setting [8]) and in test [3] (setting [9]) were 8000 and 7890, respectively. In test [4], the compound was classed as inactive. Moreover, in test [5], the z-score was 0.255 (inactive).

On to `Cc1cc2c(cc1Cl)N(C(=O)Nc1ccc(Oc3cccnc3C)nc1)CC2`, for which the inhibition in test [1] is -2% (inactive). Moreover, the fluorescence ratio (interference) in test [2] was 0.9 (inactive). Besides, the values for the fold change in test [3] (setting [6]) and in test [3] (setting [7]) were 0.93 (inactive) and 1.1, respectively. Further, the cell count in test [3] (setting [8]) came to 4820; in test [3] (setting [9]), 5180. Besides, in test [4], the compound was classed as inactive. In addition, the z-score in test [5] is -1.26 (inactive).

For the compound `CC(=O)/C=C1\C(=O)N(C)c2ccccc21`, in test [1], the inhibition was -2% (inactive). The fluorescence ratio (interference) in test [2] was 0.9 (inactive). Besides, the fold change in test [3] (setting [6]) was 0.98 (inactive); in test [3] (setting [7]), 1.31. Moreover, the cell count amounted to 6920 in test [3] (setting [8]) and 7060 in test [3] (setting [9]). Moreover, the outcome in test [4] was inactive. Besides, the z-score in test [5] was -1.48 (inactive).

Take `Cc1cc(Cn2cnc3c2C[C@@H](C(=O)O)N(C(=O)C(c2ccccc2)c2ccccc2)C3)ccc1N`: the inhibition in test [1] was 0% (inactive). In addition, the fluorescence ratio (interference) in test [2] is 1 (inactive). For the same compound, the fold change in test [3] (setting [6]) is 1.01 (inactive); in test [3] (setting [7]), 2.03. Moreover, the cell count was found to be 10300 in test [3] (setting [8]) and 10200 in test [3] (setting [9]). Besides, the compound was called inactive in test [4]. Further, the z-score in test [5] is 0.405 (inactive).

For the compound `CCN(CC)CCNC(=O)c1ccc(NS(C)(=O)=O)cc1`, the inhibition in test [1] is -2% (inactive). In addition, the fluorescence ratio (interference) in test [2] was 1.1 (inactive). For the same compound, the values for the fold change in test [3] (setting [6]) and in test [3] (setting [7]) were 1.02 (inactive) and 0.826, respectively. Further, the cell count in test [3] (setting [8]) was determined as 10400; in test [3] (setting [9]), 10100. Further, the compound was called inactive in test [4]. The z-score in test [5] is 0.325 (inactive).

For `O=C(c1ccc(Cl)cc1)N1CCN(c2ccc([N+](=O)[O-])c3ncccc23)CC1`, the inhibition in test [1] was 0% (inactive). Besides, the fluorescence ratio (interference) in test [2] was 1 (inactive). Further, the figures for the fold change in test [3] (setting [6]) and in test [3] (setting [7]) were 0.912 (inactive) and 1.42, respectively. Besides, the cell count in test [3] (setting [8]) amounted to 6530; in test [3] (setting [9]), 7170. For the same compound, the compound was classed as inactive in test [4]. The z-score in test [5] is -1 (inactive).

As to `O=c1cc(-c2ccccc2F)[nH]c2cc3c(cc12)OCO3`, the inhibition in test [1] was -7% (inactive). Besides, the fluorescence ratio (interference) in test [2] is 0.9 (inactive). For the same compound, the fold change in test [3] (setting [6]) is 1.11 (inactive); in test [3] (setting [7]), 0.744. The figures for the cell count in test [3] (setting [8]) and in test [3] (setting [9]) were 1710 and 1540, respectively. Moreover, the compound was called inactive in test [4]. The z-score in test [5] is -0.62 (inactive).

For `COc1cc(N)c(Cl)cc1C(=O)OCCN1CCCCC1`, the inhibition in test [1] is -5% (inactive). For the same compound, in test [2], the fluorescence ratio (interference) was 1 (inactive). The fold change in test [3] (setting [6]) was 1.11 (inactive); in test [3] (setting [7]) it was 1.42. In addition, the cell count in test [3] (setting [8]) was found to be 10600; in test [3] (setting [9]) it was 9550. In addition, the call in test [4] was inactive. In addition, the z-score in test [5] is 0.695 (inactive).
